Experimental data: article PMC4336329 (PLoS ONE, 2015)
Screen size: about 310,000 compounds; about 14,000 (4.5%) showed an effect of 50% or more. The effect is printed as a negative number. Many of the other results were omitted from the sample, so strong results are more common in it than they were.

target: human ether-à-go-go-related gene (hERG) potassium channel (human, UniProt Q12809); experiment: primary screen, population patch clamp on CHO cells stably expressing hERG; higher = less effect of the substance
Sequence (Q12809 whole entry, looked up): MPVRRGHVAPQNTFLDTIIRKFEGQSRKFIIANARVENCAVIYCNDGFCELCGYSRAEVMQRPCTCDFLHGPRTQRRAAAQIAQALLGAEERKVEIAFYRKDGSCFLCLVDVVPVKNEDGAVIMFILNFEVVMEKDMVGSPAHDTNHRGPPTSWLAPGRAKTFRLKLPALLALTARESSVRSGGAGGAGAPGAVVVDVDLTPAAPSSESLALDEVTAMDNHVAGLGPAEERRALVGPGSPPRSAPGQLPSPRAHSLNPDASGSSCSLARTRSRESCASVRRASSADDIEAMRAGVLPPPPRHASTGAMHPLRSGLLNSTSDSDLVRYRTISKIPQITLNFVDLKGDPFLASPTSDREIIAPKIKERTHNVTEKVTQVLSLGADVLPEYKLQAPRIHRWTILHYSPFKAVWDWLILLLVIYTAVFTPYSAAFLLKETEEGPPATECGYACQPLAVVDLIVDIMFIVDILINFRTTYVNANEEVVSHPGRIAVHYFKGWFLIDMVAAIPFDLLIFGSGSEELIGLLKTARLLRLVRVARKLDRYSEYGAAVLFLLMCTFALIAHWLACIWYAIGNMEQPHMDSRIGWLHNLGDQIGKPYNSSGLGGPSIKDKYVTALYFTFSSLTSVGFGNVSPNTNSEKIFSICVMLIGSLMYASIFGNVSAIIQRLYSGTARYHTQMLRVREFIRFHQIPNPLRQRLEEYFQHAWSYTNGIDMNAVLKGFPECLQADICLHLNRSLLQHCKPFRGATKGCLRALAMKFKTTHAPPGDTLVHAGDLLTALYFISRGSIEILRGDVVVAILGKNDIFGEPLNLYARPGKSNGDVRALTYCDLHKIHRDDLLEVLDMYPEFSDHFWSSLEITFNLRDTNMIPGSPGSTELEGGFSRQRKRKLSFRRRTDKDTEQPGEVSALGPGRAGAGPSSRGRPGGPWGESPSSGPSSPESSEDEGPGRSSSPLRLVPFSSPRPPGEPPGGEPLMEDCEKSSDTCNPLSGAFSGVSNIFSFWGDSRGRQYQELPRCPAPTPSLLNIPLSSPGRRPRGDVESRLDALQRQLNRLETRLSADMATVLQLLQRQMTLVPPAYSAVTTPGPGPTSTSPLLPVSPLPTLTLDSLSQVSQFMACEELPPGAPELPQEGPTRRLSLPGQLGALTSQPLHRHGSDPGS
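Also: peak tail current of the secondary pulse compared with the same well before compound.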

| SMILES | hERG current change (%, negative = inhibition) at 10uM [%] |
| --- | --- |
| CCOC(=O)C1CCN(CC(C)(C)NS(=O)(=O)c2ccc(C)cc2)CC1 | -4.95 |
| COc1cc(C(=O)Nc2ncccc2C)ccc1OCC(=O)N1CCOCC1 | -4.78 |
| CN(Cc1cnn(C)c1)C(=O)C1CCC(=O)N(Cc2cccc(F)c2)C1 (centres unmarked) | -49.8 |
| Cc1ccc(C2NC(=S)NC3=C2N2CCC3CC2)cc1 (centres unmarked) | 1.2 |
| CC(C)(C)c1ccc(C(=O)NCC(=O)OCc2ccc([N+](=O)[O-])cc2)cc1 | -7.46 |
| COC(=O)c1ccc(S(=O)(=O)NCc2ccco2)o1 | 6.1 |
| COc1ccc(S(=O)(=O)Cc2ccc(C(=O)NCCCN3CCc4ccccc4C3)o2)cc1 | -51.2 |
| Cc1c(C(=O)N2CCN(C(=O)c3ccco3)CC2)sc2nc(-c3ccc(F)cc3)cn12 | -76.9 |
| Fc1ccccc1N1CCN(C2CCN(Cc3c[nH]c4ccccc34)CC2)CC1 | -54.5 |
| CCN(CC)c1ncnc2scc(C3COc4ccccc4O3)c12 (centres unmarked) | -8.77 |
| O=c1c2ccccc2nc2n1C(CSc1ccccc1)CS2 (centres unmarked) | -19.6 |
| O=c1oc2ccccc2c(O)c1CN1CCCCC1 | 13.9 |
| CCOC(=O)C1=NNC2C(=O)N(CC)C(=O)C12 (centres unmarked) | 9.23 |
| O=C(Nc1cccc(C(=O)N2CCCCCC2)c1)c1ccco1 | -14.5 |
| O=C(N/N=C/c1ccco1)C1CC1c1ccccc1 (centres unmarked) | -4.18 |
| COc1ccc([C@H]2CC(=O)C=C(c3ccc4c5c(cccc35)CC4)C2)cc1 | 16 |
| O=C(c1ccc(NC2=NC3CS(=O)(=O)CC3S2)cc1)N1CCN(c2ccccc2)CC1 (centres unmarked) | 20.7 |
| Cn1cc(S(=O)(=O)N2CCOCC2)cc1C(=O)Nc1ccc(Cl)cc1 | -51 |
| Cc1c(CC(=O)N2C[C@H]3C[C@@H](C2)c2cccc(=O)n2C3)c(=O)oc2c(C)c(O)ccc12 | 4.94 |
| Cc1c(Cl)c([N+](=O)[O-])nn1CC(=O)N1CCN(C23CC4CC(CC(C4)C2)C3)CC1 | 19.9 |
| CC(=O)/C=C(\C)N=Nc1c(O)[nH]c2ccccc12 | 5.48 |
| CCOc1ccccc1NC(C)C(=O)Nc1cc(C(F)(F)F)ccc1N1CCOCC1 (centres unmarked) | -6.23 |
| CCCCCOc1ccc2oc(=O)c3c(c2c1)CCCN3C(=O)CN1CCCC(C(=O)OCC)C1 (centres unmarked) | -0.3 |
